# Test results from PubChem BioAssay (NCATS).
# A number with no mark means an inactive call. Records with an inconclusive call do not appear. Activity calls are given as the source filed them. Unless noted, the call rests on the fitted dose curve; in most records, active means well fitted curve in the direction sought with a large enough effect; inconclusive means small, poorly fitted or top-dose-only effect, or another doubt; inactive means no such curve, though single readings can be large; an effect the other way counts as inactive or inconclusive.
# Assays:
# [1] = Validation of Assay for Modulators of Lamin A Splicing (AID 1459; active means well fitted curve in the direction sought with a large enough effect in the signal ratio; the % refers to the signal ratio;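 further: cells exposed to compound for two days before reading; 0% is about no effect; ratio rise marks activators and ratio drop marks inhibitors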)
# Procedure, shortened: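 Splicing correction read as GFP (500-530 nm) over DsRed2 (575-640 nm) object intensity after 48 h compound exposure of reporter HeLa S3 clones (600 cells/well, 2% FBS medium); ancitabine and cycloheximide titrations, 0.5% DMSO as vehicle.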
# [2] = molecular target: DNA repair nuclease/redox regulator APEX1 (Homo sapiens) (UniProt P27695); assay: qHTS Validation Assay for Inhibitors of the Human Apurinic/apyrimidinic Endonuclease 1 (APE1) (AID 1705;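 further: TAMRA fluorescence gain over two minutes as APE1 cuts a quenched THF abasic duplex; on the % scale 0 is the no-effect control and ±100 the full control effect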)
# Chain of DNA repair nuclease/redox regulator APEX1 (Homo sapiens) (P27695 whole entry, looked up): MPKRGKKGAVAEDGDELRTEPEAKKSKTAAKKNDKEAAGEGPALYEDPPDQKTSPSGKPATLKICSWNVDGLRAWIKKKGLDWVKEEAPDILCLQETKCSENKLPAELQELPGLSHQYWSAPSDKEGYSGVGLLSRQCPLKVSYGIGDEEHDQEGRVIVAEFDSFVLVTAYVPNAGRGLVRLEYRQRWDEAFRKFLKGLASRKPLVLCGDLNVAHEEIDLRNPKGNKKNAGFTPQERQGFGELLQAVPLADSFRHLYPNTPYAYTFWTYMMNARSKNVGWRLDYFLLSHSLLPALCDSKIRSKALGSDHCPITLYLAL
# Procedure, shortened: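 Activity read as rising fluorescence (598 nm emission, 525 nm excitation) from incision of a TAMRA/BHQ-2 duplex carrying a THF abasic site (50 nM). Compound and enzyme sat 15 min at RT before substrate start; signal change between first and third 60-s reads.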
# [3] = Counterscreen for APE1 Inhibitors: Fluorescent Dye Displacement Validation Assay (AID 1707);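 further: plate controls were ThO with dsDNA and no compound for no effect and ThO without dsDNA for full effect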
# Procedure, shortened: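 Endpoint fluorescence read at 480 nm excitation / 540 nm emission; DNA-binding compounds lower signal by displacing 250 nM Thiazole Orange from 50 nM dsDNA containing a tetrahydrofuran abasic site, Tris-HCl pH7.5 buffer with NaCl and MgCl2.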
# [4] = molecular target: Ferritin light chain (Equus caballus) (UniProt P02791); assay: qHTS Validation Assay for Identification of Novel General Anesthetics (AID 2323); further: on the % scale 0 is the no-effect control and ±100 the full control effect
# Chain of Ferritin light chain (Equus caballus) (P02791 2-175 limits assumed): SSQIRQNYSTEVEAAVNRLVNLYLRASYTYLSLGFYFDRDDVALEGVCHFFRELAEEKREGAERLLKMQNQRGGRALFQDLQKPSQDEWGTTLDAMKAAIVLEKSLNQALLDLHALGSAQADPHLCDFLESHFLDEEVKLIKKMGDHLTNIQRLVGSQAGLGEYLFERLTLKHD
# Procedure, shortened: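 Competitive displacement of the profluorescent anesthetic 1-AMA (50% saturated, PBS) from 10 uM apoferritin, 10 min, room temperature. Activity is normalized 380/535 nm fluorescence; concentration-response fitted with a four-parameter Hill equation.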
# [5] = molecular target: ATP-dependent DNA helicase Q1 (Homo sapiens) (UniProt P46063); assay: qHTS Validation Assay for Inhibitors of RecQ-Like Dna Helicase 1 (RECQ1) (AID 2353);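 further: plate controls were DMSO vehicle for no effect and enzyme-free control for full effect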
# Chain of ATP-dependent DNA helicase Q1 (Homo sapiens) (P46063 whole entry, looked up): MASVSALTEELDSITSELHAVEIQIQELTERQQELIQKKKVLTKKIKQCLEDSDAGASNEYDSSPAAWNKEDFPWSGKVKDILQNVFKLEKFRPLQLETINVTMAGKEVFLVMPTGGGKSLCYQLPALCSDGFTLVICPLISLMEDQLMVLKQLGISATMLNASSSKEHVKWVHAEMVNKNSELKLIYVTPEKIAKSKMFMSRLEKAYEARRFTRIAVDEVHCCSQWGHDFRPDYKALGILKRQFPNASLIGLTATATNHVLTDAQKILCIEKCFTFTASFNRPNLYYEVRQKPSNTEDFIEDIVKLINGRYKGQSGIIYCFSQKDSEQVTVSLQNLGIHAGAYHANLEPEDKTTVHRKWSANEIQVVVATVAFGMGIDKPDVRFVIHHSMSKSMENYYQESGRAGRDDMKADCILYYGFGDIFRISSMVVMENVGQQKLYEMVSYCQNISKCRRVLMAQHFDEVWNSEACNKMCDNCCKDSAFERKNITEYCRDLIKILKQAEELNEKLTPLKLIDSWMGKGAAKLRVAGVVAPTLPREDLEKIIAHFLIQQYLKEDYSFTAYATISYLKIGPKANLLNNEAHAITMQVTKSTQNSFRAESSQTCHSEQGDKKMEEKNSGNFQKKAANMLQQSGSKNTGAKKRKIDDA
# Procedure, shortened: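 RECQ1T1 50 nM; forked duplex (20 bp + 30-nt ss tails) 200 nM, ATP 2 mM final; pH 8.0, 2 mM MgCl2, 2.5 ug/ml poly(dI-dC); 15 min compound preincubation; discontinuous kinetic read over 2 h at RT.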
# [6] = Quantitative high throughput screen for delayed death inhibitors of the malarial parasite plastid, 96 hour incubation (AID 488745); further: potency means the concentration at half of the fitted maximal effect; nearly all actives have a fitted effect of over 70% in size
# Procedure, shortened: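 Readout is firefly luciferase luminescence from an integrated reporter in P. falciparum; lower signal marks inhibited growth. Cultures at 2% hematocrit and 0.1% parasitemia were treated with compound across two generations (96 h, 37 C, 5% CO2).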
# [7] = Quantitative high throughput screen for delayed death inhibitors of the malarial parasite plastid, 48 hour incubation (AID 488752); further: potency means the concentration at half of the fitted maximal effect; nearly all actives have a fitted effect of over 65% in size
# Procedure, shortened: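 First, compound was pinned into RPMI 1640 medium containing 0.5% Albumax. Next, reporter-parasite-infected erythrocytes were added to 2% hematocrit and 0.1% parasitemia. After 48 h at 37 C under 5% CO2, luciferase detection reagent was added and luminescence read.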
# [8] = molecular target: Thyrotropin receptor (Homo sapiens) (UniProt P16473); assay: qHTS Assay for Antagonists of the Thyroid Stimulating Hormone Receptor (AID 488980); further: 0% is about no effect
# Chain of Thyrotropin receptor (Homo sapiens) (P16473 whole entry, looked up): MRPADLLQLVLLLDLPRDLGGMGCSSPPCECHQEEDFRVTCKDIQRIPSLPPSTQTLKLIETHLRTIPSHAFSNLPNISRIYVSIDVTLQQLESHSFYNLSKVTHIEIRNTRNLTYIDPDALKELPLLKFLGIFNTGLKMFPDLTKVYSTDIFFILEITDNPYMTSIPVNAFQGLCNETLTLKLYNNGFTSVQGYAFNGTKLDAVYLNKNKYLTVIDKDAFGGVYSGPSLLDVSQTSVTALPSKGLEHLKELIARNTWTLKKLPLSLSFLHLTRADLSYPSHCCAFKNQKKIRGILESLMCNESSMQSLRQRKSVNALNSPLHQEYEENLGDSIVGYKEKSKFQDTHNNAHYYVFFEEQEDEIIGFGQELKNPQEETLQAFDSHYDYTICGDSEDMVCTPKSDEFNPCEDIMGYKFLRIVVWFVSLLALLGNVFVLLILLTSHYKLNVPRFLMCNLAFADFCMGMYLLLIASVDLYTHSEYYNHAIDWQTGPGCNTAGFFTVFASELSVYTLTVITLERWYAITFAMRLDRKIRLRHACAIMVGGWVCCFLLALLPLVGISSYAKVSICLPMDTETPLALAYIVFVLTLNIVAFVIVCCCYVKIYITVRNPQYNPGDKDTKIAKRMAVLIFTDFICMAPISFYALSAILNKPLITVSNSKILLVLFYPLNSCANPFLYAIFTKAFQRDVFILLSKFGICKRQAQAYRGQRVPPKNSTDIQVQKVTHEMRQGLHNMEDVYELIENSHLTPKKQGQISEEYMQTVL
# Procedure, shortened: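 Inhibition of cAMP raised by EC80 TSH (4 nM final) was read by HTRF, with lysate cAMP competing against cAMP-d2 for cryptate antibody after 30 min at room temperature. The cells were transfected HEK293 held in phosphodiesterase inhibitor RO 20-1724 at 70 uM.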
# [9] = molecular target: Thyrotropin-releasing hormone receptor (Homo sapiens) (UniProt P34981); assay: qHTS for Small Molecule Agonists and Allosteric Enhancers of Human TRH Receptor: Validation Screen for Agonists (AID 493127;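 active means calcium activation more than 3 SD above the typical response in the agonist read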;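 further: intracellular calcium rise by fluo-8 fluorescence before TRH EC20 addition; 0% is about no effect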); conditions: TRH receptor agonist cell assay; at 2 µM; hits give high values
# Chain of Thyrotropin-releasing hormone receptor (Homo sapiens) (P34981 whole entry, looked up): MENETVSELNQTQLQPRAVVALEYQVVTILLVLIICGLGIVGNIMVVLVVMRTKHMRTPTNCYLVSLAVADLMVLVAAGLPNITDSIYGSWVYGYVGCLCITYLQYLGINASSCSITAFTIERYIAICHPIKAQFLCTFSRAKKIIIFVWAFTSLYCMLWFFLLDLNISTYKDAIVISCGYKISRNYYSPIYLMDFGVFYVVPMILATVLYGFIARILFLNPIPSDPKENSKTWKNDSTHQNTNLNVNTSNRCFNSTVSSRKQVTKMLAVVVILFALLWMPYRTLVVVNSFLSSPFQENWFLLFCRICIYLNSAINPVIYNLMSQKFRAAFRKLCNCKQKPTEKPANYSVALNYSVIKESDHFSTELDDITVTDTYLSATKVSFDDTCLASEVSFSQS
# Procedure, shortened: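 Compounds are added by online pintool to dye-loaded TRHR cells while fluorescence is recorded every second. A rise in calcium signal during the agonist read marks activation; a later 10 nM TRH addition (EC20) serves the separate enhancer mode.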
# [10] = molecular target: Galactokinase (Homo sapiens) (UniProt P51570); assay: qHTS Validation Assay for Inhibitors of Human Galactokinase (GALK) (AID 493189); further: 0% is about no effect
# Chain of Galactokinase (Homo sapiens) (P51570 whole entry, looked up): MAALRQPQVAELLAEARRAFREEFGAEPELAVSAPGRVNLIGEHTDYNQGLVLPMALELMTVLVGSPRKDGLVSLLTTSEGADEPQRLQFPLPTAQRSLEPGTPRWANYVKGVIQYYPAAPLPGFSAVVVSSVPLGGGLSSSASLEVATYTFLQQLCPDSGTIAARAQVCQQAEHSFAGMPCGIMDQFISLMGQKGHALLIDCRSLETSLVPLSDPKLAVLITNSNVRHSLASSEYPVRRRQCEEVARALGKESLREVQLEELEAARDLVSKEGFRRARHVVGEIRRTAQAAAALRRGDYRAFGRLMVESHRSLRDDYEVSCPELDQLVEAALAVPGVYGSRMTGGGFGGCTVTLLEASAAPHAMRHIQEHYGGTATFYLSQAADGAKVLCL
# Procedure, shortened: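 Inhibition was measured as remaining ATP, detected by luciferase luminescence after a 1 h room-temperature reaction. Final conditions: 5 nM GALK, 100 uM galactose, 35 uM ATP, pH 8.0 HEPES buffer.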
# [11] = Validation screen for small molecules that induce DNA re-replication in SW480 colon adenocarcinoma cells (AID 504364); further: 0% is about no effect
# Procedure, shortened: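 Image-based qHTS: compounds were incubated with SW480 cells for 48 hr, nuclei stained with Hoechst, and per-nucleus fluorescence intensity scanned to flag cells with excess DNA content.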
# [12] = molecular target: DNA dC->dU-editing enzyme APOBEC-3G (Homo sapiens) (UniProt Q9HC16); assay: qHTS for inhibitors of Vif-A3G interactions: Validation (AID 588379); further: 0% is about no effect
# Chain of DNA dC->dU-editing enzyme APOBEC-3G (Homo sapiens) (Q9HC16 whole entry, looked up): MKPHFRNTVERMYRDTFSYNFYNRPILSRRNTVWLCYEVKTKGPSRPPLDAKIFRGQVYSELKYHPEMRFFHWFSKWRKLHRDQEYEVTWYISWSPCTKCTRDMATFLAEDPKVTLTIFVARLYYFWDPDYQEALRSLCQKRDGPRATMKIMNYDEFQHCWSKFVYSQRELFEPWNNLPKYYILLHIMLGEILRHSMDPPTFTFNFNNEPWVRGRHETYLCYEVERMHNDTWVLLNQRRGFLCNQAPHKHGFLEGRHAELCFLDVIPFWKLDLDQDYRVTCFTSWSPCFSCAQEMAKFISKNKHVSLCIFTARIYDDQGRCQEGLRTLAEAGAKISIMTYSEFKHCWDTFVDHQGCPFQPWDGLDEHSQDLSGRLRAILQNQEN
# Procedure, shortened: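 Yellow fluorescence (Ex 488, Em 500-530) of Vif-coexpressing HeLa A3G-eYFP cells, scanned by Acumen cytometer, reports blocked A3G degradation. Cells plated at 700/well overnight at 37 deg C before compound addition, then a further overnight compound incubation at 37 deg C.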
# [13] = qHTS profiling for inhibitors of Plasmodium falciparum proliferation (AID 504749); further: potency means the concentration at half of the fitted maximal effect; nearly all actives have a fitted effect of over 60% in size; conditions: P. falciparum in erythrocytes, SYBR Green DNA, 72 h
# Procedure, shortened: (§1)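 SYBR Green fluorescence of parasite DNA, read after lysis and overnight dark incubation, measured growth over 72 h in erythrocyte culture at 0.3% parasitemia and 2.5% hematocrit. Data normalised to DMSO and 0.29 uM artemisinin, with plate-drift correction.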
# [14] = tested on: 3D7; assay: as above; conditions: P. falciparum in erythrocytes, SYBR Green DNA, 72 h; series mostly up to 28.7 µM
# Procedure, shortened: as §1
# [15] = tested on: 7G8; assay: as above; conditions: P. falciparum in erythrocytes, SYBR Green DNA, 72 h; series mostly up to 28.7 µM
# Procedure, shortened: as §1
# [16] = tested on: AA1029; assay: as above; conditions: P. falciparum in erythrocytes, SYBR Green DNA, 72 h; series mostly up to 28.7 µM
# Procedure, shortened: as §1
# [17] = tested on: AS120; assay: as above; conditions: P. falciparum in erythrocytes, SYBR Green DNA, 72 h; series mostly up to 28.7 µM
# Procedure, shortened: as §1
# [18] = tested on: ATS189; assay: as above; conditions: P. falciparum in erythrocytes, SYBR Green DNA, 72 h; series mostly up to 28.7 µM
# Procedure, shortened: as §1
# [19] = tested on: ATS95; assay: as above; conditions: P. falciparum in erythrocytes, SYBR Green DNA, 72 h; series mostly up to 28.7 µM
# Procedure, shortened: as §1
# [20] = tested on: C2A; assay: as above; conditions: P. falciparum in erythrocytes, SYBR Green DNA, 72 h; series mostly up to 28.7 µM
# Procedure, shortened: as §1
# [21] = tested on: CP185; assay: as above; conditions: P. falciparum in erythrocytes, SYBR Green DNA, 72 h; series mostly up to 28.7 µM
# Procedure, shortened: as §1
# [22] = tested on: CP191; assay: as above; conditions: P. falciparum in erythrocytes, SYBR Green DNA, 72 h; series mostly up to 28.7 µM
# Procedure, shortened: as §1
# [23] = tested on: CP217; assay: as above; conditions: P. falciparum in erythrocytes, SYBR Green DNA, 72 h; series mostly up to 28.7 µM
# Procedure, shortened: as §1
# [24] = tested on: CP237; assay: as above; conditions: P. falciparum in erythrocytes, SYBR Green DNA, 72 h; series mostly up to 28.7 µM
# Procedure, shortened: as §1
structure (smiles),measurement,setting,value
CN1C[C@H](C(=O)N[C@]2(C)O[C@@]3(O)C4CCCN4C(=O)[C@H](Cc4ccccc4)N3C2=O)C[C@@H]2c3cccc4[nH]cc(c34)C[C@H]21 (stereo not given in full),outcome,[1],inactive
same,Potency,[2],inactive
same,Potency,[3],inactive
same,outcome,[4],inactive
same,Potency,[5],inactive
same,Potency,[6],2.94 µM (active)
same,Potency,[7],2.33 µM (active)
same,outcome,[8],inactive
same,activation,[9],0.625%
same,outcome,[10],inactive
same,outcome,[11],inactive
same,outcome,[12],inactive
same,Potency,[13]; parasite line A,8.91 µM (active)
same,Potency,[13]; parasite line B,4.47 µM (active)
same,Potency,[14],8.91 µM (active)
same,Potency,[15],0.158 µM (active)
same,Potency,[16],3.55 µM (active)
same,Potency,[17],1.41 µM (active)
same,Potency,[18],3.98 µM (active)
same,Potency,[19],7.08 µM (active)
same,Potency,[20],8.91 µM (active)
same,Potency,[21],7.94 µM (active)
same,Potency,[22],7.08 µM (active)
same,Potency,[23],6.31 µM (active)
same,Potency,[24],1 µM (active)
